Hits are enriched below; roughly 11% of the tested compounds scored in any of these assays.
AMA1 RON2 block: inhibitors of Plasmodium falciparum AMA1-RON2 interaction. hit rate 0.2% among 360,000. Potency, µM (top dose mostly 58.2 µM), for the others: at the highest dose activity change, negative = inhibition, actives largely listed as inhibitors. AlphaScreen AMA1-biotinylated RON2 peptide binding;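 also: 0% = vehicle wells and -100% = peptide control; nearly all actives have a fitted effect of over 45% in size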
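AMA1 (3D7) with his tag at 25 nM final met compounds first, then biotinylated RON2 peptide at 25 nM; detection used donor plus acceptor beads, 10 µg/mL apiece, read by AlphaScreen after 30 min at room temperature.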
Sm TGR inh: inhibitors of Schistosoma mansoni thioredoxin glutathione reductase | purified TGR, DTNB reduction, TNB absorbance 405 nm | Potency, µM (highest dose often 114 µM), inactives show at the top dose activity change, negative = inhibition, usual class: inhibitors | hit rate 3% among 360,000 | AID 485364; also: % is scaled to controls: 0 for no effect and ±100 for the full control effect; nearly all actives have a fitted effect of over 60% in size
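First, TGR (20 nM dispensed) and NADPH were mixed with compound. Second, a 15 min room-temperature incubation followed. Third, further NADPH and then DTNB were added to start the reaction. Finally, TNB absorbance was monitored kinetically.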
Pf growth 96h: P. falciparum growth inhibition at 96 hour, primary screen for plastid delayed-death inhibitors; P. falciparum luciferase reporter growth, 96 h; Potency, µM (doses to about 28.7 µM), inactives show top-dose activity change, negative = inhibition, usual class: inhibitors; hit rate 6.9% among 320,000; AID 504834; also: % is scaled to controls: 0 for no effect and ±100 for the full control effect
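Luminescence readout: decreased luciferase signal marks inhibited growth of reporter-expressing P. falciparum in infected red cells (2% hematocrit, 0.05% parasitemia final), exposed to compound two generations (96 h, 37 C, 5% CO2).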
Pf growth 48h: inhibits P. falciparum growth in the first generation, 48 h | P. falciparum luciferase growth in erythrocytes, 48 h | Potency, µM (doses to about 28.7 µM), inactives show at the highest dose activity change, negative = inhibition, hits mostly inhibitors | hit rate 5.9% among 310,000 | AID 504832; also: % is scaled to controls: 0 for no effect and ±100 for the full control effect
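Erythrocytes infected with P. falciparum carrying an integrated firefly luciferase reporter (2% hematocrit, 0.1% parasitemia final) were exposed to compounds in RPMI 1640 with 0.5% Albumax at 37 C, 5% CO2. Growth inhibition was scored as reduced luminescence.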
NS1 function inh: inhibitors of influenza NS1 protein function. Potency, µM (top dose mostly 46.1 µM), inactives show at the top dose activity, positive = more growth. hit rate 0.4% among 270,000; calls by dose curve; also: actives are rising curves; nearly all actives have a fitted effect of over 50% in size
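OD600 was taken as the measure of yeast growth restored by compound in an NS1-expressing S. cerevisiae strain. Cells had been washed out of glucose medium and diluted 1:100 into galactose -URA medium, pH 6.0.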
Starred values were filed as active, the others as inactive; [ ] = remark or other dose. Unless noted, calls follow the shape of the dose curve; as a rule, active = well fitted curve in the direction sought with a large enough effect; inconclusive = small, poorly fitted or top-dose-only effect, or another doubt; inactive = no such curve, though single readings can be large; an effect the other way counts as inactive or inconclusive. Potency is read from the fitted curve at half-maximal effect.

For CN(C)S(=O)(=O)c1ccc(NC(=O)N2CCN(c3cccc(C(F)(F)F)c3)CC2)cc1 the results were AMA1 RON2 block -20%, Sm TGR inh 1%, Pf growth 96h 12µM*, Pf growth 48h 12µM* and NS1 function inh 5%.
COc1cccc(CN2CCNC(=O)C2CC(=O)N(C)CC2CCOCC2)c1 (stereo not given) was read as AMA1 RON2 block 22%, Sm TGR inh inconclusive, Pf growth 96h -30%, Pf growth 48h 6% and NS1 function inh 9%.
Screening CC(=O)Oc1ccccc1/C=C/c1nc2ccccc2c(=O)o1 returned AMA1 RON2 block 5%, Sm TGR inh 1%, Pf growth 96h 35%, Pf growth 48h 1.5µM* and NS1 function inh 9%.
`Cc1noc(C)c1S(=O)(=O)N1CCC(C(=O)N2CCN(C3CCCC3)CC2)CC1` gave Sm TGR inh 32µM*, Pf growth 96h -1%, Pf growth 48h 21% and NS1 function inh 1%.
Screening O=C1c2ccccc2NC(c2ccc(O)cc2)N1Cc1ccco1 (stereo not given) returned AMA1 RON2 block 3%, Sm TGR inh inconclusive, Pf growth 96h inconclusive, Pf growth 48h -24% and NS1 function inh 11%.
COc1ccccc1-c1cnc(C(O)c2ccc(C)cc2)[nH]1 (stereo not given) was read as AMA1 RON2 block -12%.
Screening COc1ccc(C)cc1-n1cnnn1 returned AMA1 RON2 block -5%, Sm TGR inh 8%, Pf growth 96h 57%, Pf growth 48h 0% and NS1 function inh -2%.
Screening CCC(C)NC(=O)C1CCN(S(=O)(=O)c2cccc3nonc23)CC1 (stereo not given) returned AMA1 RON2 block 0%, Sm TGR inh -3%, Pf growth 96h 16%, Pf growth 48h 41% and NS1 function inh 1%.
For CCN(CC)CCNC(=O)c1c(C)[nH]c(/C=C2\C(=O)Nc3ccc(F)cc32)c1C the results were Pf growth 96h 2.7µM* and Pf growth 48h 2.1µM*.
Cc1ccccc1N(CC(=O)NCc1ccco1)C(=O)CNS(=O)(=O)c1ccc(F)cc1 was read as AMA1 RON2 block 0%, Sm TGR inh 40µM*, Pf growth 96h -19%, Pf growth 48h 0% and NS1 function inh 2%.
`COc1cccc(CN(CC(=O)NC2CCCCC2)C(=O)c2csnn2)c1` gave AMA1 RON2 block 12%, Sm TGR inh -11%, Pf growth 96h -7%, Pf growth 48h 7% and NS1 function inh 8%.
`COC(=O)c1cc(NC(=O)CN2CCc3cc4c(cc3C2)OCCCO4)cc(C(=O)OC)c1` gave AMA1 RON2 block -6%, Sm TGR inh -3%, Pf growth 96h 9.3µM*, Pf growth 48h -6% and NS1 function inh 16%.
`CC(=O)c1c(C(C)=O)c(C)n(-c2ccc(C)c(NC(=O)c3ccccc3Cl)c2)c1C` gave AMA1 RON2 block -10%, Sm TGR inh -8%, Pf growth 96h 2.9µM*, Pf growth 48h inconclusive and NS1 function inh -13%.
COc1ccc(C(=O)Nc2cnc3ccccn3c2=O)cc1 was read as AMA1 RON2 block 5%, Sm TGR inh -11%, Pf growth 96h inconclusive, Pf growth 48h 71% and NS1 function inh -2%.
Screening O=C(CSc1nnc(-c2ccco2)o1)c1ccc(O)cc1O returned AMA1 RON2 block -3%, Sm TGR inh -17%, Pf growth 96h 18% and Pf growth 48h 0%.
Screening CC[C@H]1OC(=O)[C@H](C)[C@@H](O[C@H]2C[C@@](C)(OC)[C@@H](O)[C@H](C)O2)[C@H](C)[C@@H](O[C@@H]2O[C@H](C)C[C@H](N(C)C)[C@H]2O)[C@](C)(O)C[C@@H](C)C(=O)[C@H](C)[C@@H](O)[C@]1(C)O returned AMA1 RON2 block 15%, Sm TGR inh 21%, Pf growth 96h inconclusive, Pf growth 48h 0% and NS1 function inh -30%.
`COc1ccc(NC(=O)CSc2nnc(-c3ccc(F)cc3)o2)cn1` gave AMA1 RON2 block 34%, Sm TGR inh 7%, Pf growth 96h 67% and Pf growth 48h 179%.
Cc1cccc(N2CC(C(=O)NCCC3=CCCCC3)CC2=O)c1C (stereo not given) was read as AMA1 RON2 block -1%, Sm TGR inh -4%, Pf growth 96h inconclusive and Pf growth 48h -11%.
`Oc1ccc(Br)cc1-c1nc2cnccn2c1NC1CCCC1` gave AMA1 RON2 block 24%, Sm TGR inh 4%, Pf growth 96h -4%, Pf growth 48h 2.6µM* and NS1 function inh -42%.
For Cc1ccc(-n2ncc(C(=O)NCc3ccc4c(c3)OCO4)c2C2CCN(C(=O)OC(C)(C)C)CC2)c(C)c1 the results were Sm TGR inh 0%.
OCC[C@H]1C[C@@H](O)[C@H](O)[C@]2(CCc3ccccc3O2)O1 was read as AMA1 RON2 block -1%, Sm TGR inh -14%, Pf growth 96h -18% and Pf growth 48h 20%.
O=C(c1ccc(Br)cc1)C(CN1CCOCC1)c1ccccc1 (stereo not given) was read as AMA1 RON2 block 20%, Sm TGR inh 3.5µM*, Pf growth 96h inconclusive, Pf growth 48h 0% and NS1 function inh -124%.
`CCN(CC)CCn1c2c(c(SCC(=O)Nc3ccccc3Cl)nc1=O)CCC2` gave AMA1 RON2 block 5%, Sm TGR inh 1%, Pf growth 96h inconclusive and Pf growth 48h -19%.
For O=C(Nc1ccccc1-c1ccccc1)c1ccc(=O)[nH]n1 the results were AMA1 RON2 block 4%, Sm TGR inh 63%, Pf growth 96h 15µM*, Pf growth 48h 81% and NS1 function inh -5%.
For O=C(CN1CCCCCC1)Nc1cccc2c1OCO2 the results were AMA1 RON2 block 5%, Sm TGR inh 0%, Pf growth 96h 1µM*, Pf growth 48h 5% and NS1 function inh -11%.
Screening COC(=O)C1=C(C)N(c2cccc(C)c2)C(=O)/C1=C\c1cccs1 returned AMA1 RON2 block inconclusive, Sm TGR inh -4%, Pf growth 96h 183%, Pf growth 48h inconclusive and NS1 function inh -2%.
Screening O=C1[C@H]2[C@@H](c3ccc(F)cc3)N3C(=O)N(c4ccc(Br)cc4)C(=O)[C@@]3(Cc3ccc(Cl)cc3)[C@H]2C(=O)N1C1CCCCC1 returned AMA1 RON2 block 0%, Sm TGR inh 6%, Pf growth 96h 3.3µM*, Pf growth 48h inconclusive and NS1 function inh inconclusive.
Clc1ccc(C2Nc3cccc4cccc(c34)N2)cc1Cl was read as AMA1 RON2 block 2%, Sm TGR inh 14µM*, Pf growth 96h -5%, Pf growth 48h inconclusive and NS1 function inh 23%.
O=C(O)c1ccc(NC(=O)c2cccc(N3C(=O)C4C5CCC(C5)C4C3=O)c2)cc1 (stereo not given) was read as AMA1 RON2 block 11%, Sm TGR inh 4%, Pf growth 96h inconclusive, Pf growth 48h 1% and NS1 function inh 8%.
CCOC(=O)c1cc(-c2nnc(SCC(=O)Nc3ccc(F)cc3)o2)c(C)nc1C was read as AMA1 RON2 block 4%, Sm TGR inh 11%[11.4 µM], Pf growth 96h 12µM* and NS1 function inh -7%.
CSc1ncnc2c1ncn2CCCNCCc1ccccn1 was read as AMA1 RON2 block 52%.
For Cc1ccc(S(=O)(=O)N(C)CC(=O)OCC(=O)NCCN2C(=O)CSC2=O)cc1 the results were AMA1 RON2 block 0%, Sm TGR inh -8%, Pf growth 96h 0% and Pf growth 48h 47%.

High-throughput results: PubChem BioAssay, National Center for Advancing Translational Sciences (NCATS)
